According to article PMC4336329 (PLoS ONE, 2015):
Out of some 310,000 compounds screened, about 14,000 (4.5%) showed an effect of 50% or more. Effects have a minus sign here. For the sample, strong results were picked, then their nearest neighbours and some compounds at random.

Molecular target: human ether-à-go-go-related gene (hERG) potassium channel (human, UniProt Q12809)
Assay: primary screen, population patch clamp on CHO cells stably expressing hERG; higher = less effect of the substance
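Note: peak tail current of the secondary pulse compared with the same well before compound.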

Sequence of human ether-à-go-go-related gene (hERG) potassium channel (Q12809 whole entry, looked up): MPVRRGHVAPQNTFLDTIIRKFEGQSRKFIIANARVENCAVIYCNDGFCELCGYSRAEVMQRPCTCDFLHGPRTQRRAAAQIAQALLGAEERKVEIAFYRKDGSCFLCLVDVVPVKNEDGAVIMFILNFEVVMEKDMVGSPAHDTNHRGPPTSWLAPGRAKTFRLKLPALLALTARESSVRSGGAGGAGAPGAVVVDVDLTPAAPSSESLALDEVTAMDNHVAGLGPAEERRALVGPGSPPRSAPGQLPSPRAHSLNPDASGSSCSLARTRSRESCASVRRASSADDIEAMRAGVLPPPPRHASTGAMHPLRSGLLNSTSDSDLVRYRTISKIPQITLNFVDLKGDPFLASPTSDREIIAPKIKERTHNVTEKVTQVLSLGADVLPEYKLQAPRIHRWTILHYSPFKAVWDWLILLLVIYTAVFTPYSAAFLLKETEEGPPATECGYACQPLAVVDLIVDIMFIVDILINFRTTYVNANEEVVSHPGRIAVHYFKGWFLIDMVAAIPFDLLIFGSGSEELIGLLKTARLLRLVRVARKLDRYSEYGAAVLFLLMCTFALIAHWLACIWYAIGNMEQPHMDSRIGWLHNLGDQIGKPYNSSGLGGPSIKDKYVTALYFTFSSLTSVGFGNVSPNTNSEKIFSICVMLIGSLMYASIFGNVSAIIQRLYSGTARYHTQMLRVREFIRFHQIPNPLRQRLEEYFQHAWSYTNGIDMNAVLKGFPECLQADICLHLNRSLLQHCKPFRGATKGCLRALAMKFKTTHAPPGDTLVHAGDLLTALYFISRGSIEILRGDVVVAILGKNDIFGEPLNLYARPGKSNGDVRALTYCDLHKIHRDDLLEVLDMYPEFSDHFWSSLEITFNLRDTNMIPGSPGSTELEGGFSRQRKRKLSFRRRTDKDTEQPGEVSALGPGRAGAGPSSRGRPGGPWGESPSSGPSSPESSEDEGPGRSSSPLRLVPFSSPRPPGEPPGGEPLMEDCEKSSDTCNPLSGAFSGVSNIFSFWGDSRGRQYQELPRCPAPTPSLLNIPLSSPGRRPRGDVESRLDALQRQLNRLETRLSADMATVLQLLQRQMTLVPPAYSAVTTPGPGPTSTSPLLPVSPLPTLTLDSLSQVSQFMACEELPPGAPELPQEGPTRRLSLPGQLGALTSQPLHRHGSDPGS

SMILES | hERG current change (%, negative = inhibition) at 10uM [%]
O=C(c1ccccc1)N(Cc1ccc(F)cc1)Cc1nc2ccccc2c(=O)[nH]1 | -35
COc1ccc(CCN(C)CC(O)COc2ccc(C(C)=O)cc2OC)cc1OC (stereo not drawn) | -21.6
COc1cc2c(cc1OC)C(=O)Cc1ccc3c(c1CN(C)CC2)OCO3 | -54.1
CC(=O)C(C(C)=O)C(c1ccccc1)c1nc2ccccc2[nH]c1=O (stereo not drawn) | 14.1
Cn1cccc1/C=C1\SC(=O)N(c2ccc(O)cc2)C1=O | 0.777
Cc1cc2c(cc1S(=O)(=O)NCCc1ccc(Cl)cc1)OCC(=O)N2 | -21.3
COc1ccc(N2CCN(C(=O)CNS(=O)(=O)c3ccc(Br)s3)CC2)cc1 | -27.6
NNC(=O)CNC(c1ccccc1)c1cc(Br)ccc1NC(=O)CCN1CCOCC1 (stereo not drawn) | 3.67
COc1ccc(C2SCCN2C(=O)c2ccc([N+](=O)[O-])cc2)cc1 (stereo not drawn) | -70
Cn1ccnc1C(O)c1ccc(OCc2ccccc2)cc1 (stereo not drawn) | 4.19
CC(C)C(=O)Nc1cccc(-c2cnc3ccccc3n2)c1 | 4.12
O=C(Nc1ccnn1C1CCN(C(=O)Cc2cccc(Cl)c2)CC1)C1CC1 | -7.34
CCn1c(SCc2nc(-c3ccccc3)no2)nc2ccccc21 | -24.6
Cc1cc(C(F)F)nn1CC(=O)NC1CCCC1 | 1.56
Cl.Fc1ccc(CCNCc2cccc(Cl)c2)cc1 | -16.5
COc1ccc(OC)c(NC(=O)c2cccc(Cn3cc(Br)c([N+](=O)[O-])n3)c2)c1 | -13.9
Cc1cc(C(=O)N2CC=C(c3ccccc3)CC2)c2ccccc2n1 | -52.9
O=C(O)c1ccccc1C(=O)N1CC=C(c2ccccc2)CC1 | 3.44
CC12CCC(=O)N1C(C(=O)OCC(=O)Nc1cc(S(=O)(=O)N3CCCCC3)ccc1Cl)CS2 (stereo not drawn) | -48.2
O=C(CCc1ccccc1)NNC(=O)C1CCCCC1 | -2.12
c1ccc(-n2cc(CNCCc3cscn3)c(-c3ccc4c(c3)OCO4)n2)cc1 | -65.4
O=C(/C=C/c1ccc(F)cc1)NCCNC(=O)/C=C/c1ccc(F)cc1 | 35.7
CCOCCOC(=O)C1=C(C)NC(=O)NC1c1cc2c(cc1Br)OCO2 (stereo not drawn) | -30.5
O=c1ccn(Cc2ccccc2Cl)cc1 | 8.8
CC1CC(C)CN(S(=O)(=O)N2CCCC(C(=O)NCCCN3CCCCC3C)C2)C1 (stereo not drawn) | -9.36
CCOC(=O)c1c(C)oc2ccc(O)c(CN3CCCCC3)c12 | -37.4
CCOc1ccc2oc(C(=O)NCc3nc4ccccc4[nH]3)c(C)c2c1 | 10.3

SMILES | hERG current change (%, negative = inhibition) at 10uM [%]
CCC(c1nnnn1CS(=O)(=O)c1ccc(C)cc1)N1CCN(c2nc3ccccc3s2)CC1 (stereo not drawn) | -4.38
Cc1cc(C)nc(N2CCC(C(=O)NC3CCCCCC3)CC2)n1 | -4.75
CC(C)CN1CCC(=O)N([C@H](CN=[N+]=[N-])Cc2ccccc2)CC1 | -22.9
Cc1ccc(-c2n[nH]c(=S)n2/N=C\c2ccco2)cc1 | 24.1
CC(=O)c1cccc(NC(=O)C2CCN(C(=O)c3ccccc3Cl)CC2)c1 | -0.359
CCCCCCCCCCOC(=O)Cn1c(COc2ccc(OC)cc2)[n+](C)c2ccccc21.[Cl-] | -83.3
O=C(c1ccc([N+](=O)[O-])cc1)N1CCSC1c1ccc(Br)cc1 (stereo not drawn) | -64.2
COc1ccccc1-n1c(O)c(C=NCc2ccccn2)c2ccccc2c1=O | -8.58
O=C(Nc1cccc(C(=O)N2CCN(c3ccc(F)cc3)CC2)c1)c1ccccc1 | -58.7
O=C(CN1CCC(c2nc3ccccc3s2)CC1)N1CCCCC1 | -33.5
COc1ccc(Cn2cc([N+](=O)[O-])nc2C)cc1[N+](=O)[O-] | -2.26
NC(=O)CC(NC(=O)c1ccccc1)c1ccc(N2CCC(Cc3ccccc3)CC2)c([N+](=O)[O-])c1 (stereo not drawn) | 4.44
CCn1c(CNc2ccc(F)cc2)nnc1SCCN1CCCCC1 | -12.1
N#Cc1ccc(Oc2ccc(C(F)(F)F)cc2NC(=O)c2ccc(F)cc2)cc1 | -70.2
CC(=O)c1ccc(NC(=O)C(C)Sc2nnc(C3CCCCC3)o2)cc1 (stereo not drawn) | -4.84
COc1cccc(NC(=O)CCC(=O)NCc2ccco2)c1 | 17.2
CC(=O)Nc1cc(NC(=O)C2C3C=CC(C3)C2C(=O)O)ccc1Cl (stereo not drawn) | 14.5
COc1ccc(O)c(CN2CCC(n3nccc3NC(=O)C3CCCC3)CC2)c1 | -50.8
O=C(Cn1c(C(=O)NCC2CCCO2)cc2sccc21)c1ccccc1 (stereo not drawn) | -3.47
O=C(OCc1cccc([N+](=O)[O-])c1)c1ccc2ccccc2n1 | 7.33
O=C(Nc1ccc(F)cc1)c1ccc2c(=O)n3c(nc2c1)CCCCC3 | -51.8
CCN(CC(=O)Nc1c(F)cccc1F)C(=O)CCC(=O)c1ccc(F)cc1 | -12.1
COc1ccc(NC2CCCN(C(=O)C3(C)CCCCC3)C2)cc1OC (stereo not drawn) | 11.3
FC(F)(F)c1ccc(-c2csc(-c3ccno3)n2)cc1 | 1.72
O=C(NN1CCOCC1)c1sc2cccc(F)c2c1Cl | 9.93
CCC(=O)c1ccc(N2CCCCC2)c(F)c1 | 8.26
Cc1ccc(C)c2[nH]c(=O)c(CN(CCN3CCCC3)C(=O)Nc3ccc(F)cc3)cc12 | -75.7
